PubChem BioAssay (NCATS)
Inconclusive results are not listed. The source made the active and inactive calls. Unless noted, how the calls were made is not given here.

Key:
[1] = qHTS profiling of the MIPE4 collection as inhibitors of Plasmodium falciparum (3D7) proliferation (AID 743344);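 further: scaled between DMSO vehicle wells and 0.29 µM artemisinin as full inhibition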; conditions: P. falciparum 3D7 in erythrocytes, SYBR Green DNA fluorescence, 72 h; at 28.5 µM unless noted
Method in brief: (§1)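 Erythrocytes infected with P. falciparum (0.3% parasitemia, 2.5% hematocrit) incubated with compounds 72 h at 37 C, 5% CO2. Lysis with saponin/Triton buffer containing SYBR Green I, overnight at room temperature in the dark; DNA fluorescence (485/535 nm) normalised to 0.29 uM artemisinin and DMSO.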

[2] = qHTS profiling of the MIPE4 collection as inhibitors of Plasmodium falciparum (DD2) proliferation (AID 743345); conditions: P. falciparum Dd2 in erythrocytes, SYBR Green DNA, 72 h; at 28.5 µM unless noted
Method in brief: as §1

[3] = qHTS profiling of the MIPE4 collection as inhibitors of Plasmodium falciparum (DD2) proliferation (Rep 2) (AID 743346); conditions: P. falciparum Dd2 in erythrocytes, SYBR Green DNA, 72 h; at 28.5 µM unless noted
Method in brief: as §1

[4] = High-throughput drug toxicity screening in the BPDCN cell line Gen2.2 (AID 1224824); conditions: Gen2.2 BPDCN cells; at 45.8 µM (top of the series) unless noted
Method in brief: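 CellTiter-Glo luminescence read after 48 h compound exposure at 37 C defines viability; percent activity set with DMSO as 100% and bortezomib (9.2 uM final) as 0%. 500 exponentially growing cells per well, RPMI plus 10% FBS.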

[5] = High-throughput drug toxicity screening in the BPDCN cell line Cal-1 (AID 1224825); conditions: Cal-1 BPDCN cell viability, qHTS; at 45.8 µM (top of the series) unless noted
Method in brief: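 Cal-1 cells, 500 per well in phenol-red-free RPMI with 10% FBS, exposed to compounds for 48 hours at 37C, 5% CO2. Viability read by CellTiter-Glo luminescence; percent activity normalized to DMSO (100%) and 9.2 uM bortezomib final (0%).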

[6] = qHTS assay for measurement of the activity of small molecule inhibitors on Zika virus induced Caspase-3 activity in human astrocytoma cells (AID 1224859; active means well fitted curve in the direction sought with a large enough effect; an effect the other way counts as inactive or inconclusive;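 further: plate controls were ZIKV-infected untreated cells for no effect and uninfected cells for full effect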)
Method in brief: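 A cell-based luminescent caspase-3/7 assay used SNB-19 cells infected with ZIKV (2 FFU/cell) for 6 h following 1 h compound pretreatment.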

[7] = qHTS Screen of the MIPE 4.0 Collection Against Ewings Sarcoma (RDES) (AID 1259252; active means well fitted curve in the direction sought with a large enough effect; an effect the other way counts as inactive or inconclusive; further: nearly all actives have a fitted effect of over 35% in size; further: potency means the concentration at half of the fitted maximal effect)
Method in brief: (§2)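 Viability screen: 48 h incubation at 37C, 95% humidity, 5% CO2 with serially titrated compound, followed by CellTiter-Glo readout.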

[8] = P-glycoprotein substrates identified in KB-3-1 adenocarcinoma cell line, qHTS therapeutic library screen (AID 1346986; active means well fitted curve in the direction sought with a large enough effect; an effect the other way counts as inactive or inconclusive; further: nearly all actives have a fitted effect of over 60% in size;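 further: potency means the concentration at half of the fitted maximal effect; potency is for cytotoxicity meaning loss of cell viability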)
Method in brief: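 Compounds were tested in dose-response against KB-3-1 and KB-8-5-11 cells at 37 degree C for 72 h, and viability was measured by luminescence. AC50 values came from curve fitting with class-based activity calls.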

[9] = qHTS profiling of the MIPE4 collection as inhibitors of Plasmodium falciparum (HB3) proliferation (AID 743347);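 further: plate controls were DMSO vehicle wells for no effect and artemisinin wells for full effect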; conditions: P. falciparum HB3 in erythrocytes, SYBR Green DNA, 72 h; at 28.5 µM unless noted
Method in brief: as §1

[10] = qHTS Screen of the MIPE 4.0 Collection Against Ewings Sarcoma (TC71) (AID 1259253; active means well fitted curve in the direction sought with a large enough effect; an effect the other way counts as inactive or inconclusive; further: nearly all actives have a fitted effect of over 40% in size; further: potency means the concentration at half of the fitted maximal effect)
Method in brief: as §2

[11] = qHTS Screen of the MIPE 4.0 Collection Against Ewings Sarcoma (EW8) (AID 1259255; active means well fitted curve in the direction sought with a large enough effect; an effect the other way counts as inactive or inconclusive; further: nearly all actives have a fitted effect of over 35% in size; further: potency means the concentration at half of the fitted maximal effect;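 on viability: 100% = DMSO-treated cells and 0% = medium-only wells without cells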)
Method in brief: as §2

[12] = qHTS Screen of the MIPE 4.0 Collection Against Ewings Sarcoma (TC32) (AID 1259256; active means well fitted curve in the direction sought with a large enough effect; an effect the other way counts as inactive or inconclusive; further: nearly all actives have a fitted effect of over 45% in size; further: potency means the concentration at half of the fitted maximal effect)
Method in brief: as §2

[13] = qHTS assay to identify small molecule inhibitors of chordoma cells - UCH-2 (AID 1259356; active means well fitted curve in the direction sought with a large enough effect; an effect the other way counts as inactive or inconclusive; further: on the % scale 0 is the no-effect control and ±100 the full control effect)
[14] = qHTS profiling for inhibitors of Plasmodium falciparum (HB3) proliferation (AID 743324; active means well fitted curve in the direction sought with a large enough effect; an effect the other way counts as inactive or inconclusive;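 further: 100% = DMSO vehicle wells and 0% = artemisinin-treated control wells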); conditions: Plasmodium falciparum HB3 blood-stage proliferation; at 28.7 µM (top of the series) unless noted
Method in brief: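 P. falciparum HB3 grown in erythrocytes (0.3% parasitemia, 2.5% hematocrit final) with compound for 72 h at 37 C, 5% CO2. Parasite DNA detected by SYBR Green after saponin/triton lysis overnight; normalized to 0.29 uM artemisinin and DMSO.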

[15] = Identifying Small Molecule Inhibitors of Pancreatic Cancer Stem Cells (SN12C, Adherent) (AID 1259358; active means well fitted curve in the direction sought with a large enough effect; an effect the other way counts as inactive or inconclusive;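 further: cell survival measured after 48 h of compound exposure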)
Method in brief: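 Monolayer and spheroid cultures are compared. Spheroids form over 14 days in stem cell medium on hydrogel-coated low-attachment plates, then are exposed to compound for 48 h before CellTiter-Glo luminescence.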

Row | SMILES | parasite growth, % of DMSO control [1] | parasite growth remaining, % of DMSO control (lower = more inhibition) [2] | parasite growth, % of control (lower = inhibition) [3] | cell viability, % of control (lower = more cytotoxic) [4] | viability (% of control) [5] | Potency [6] | Potency [7] | Potency [8] | growth, % of control [9] | Potency [10] | Potency [11] | Potency [12] | outcome [8] | outcome [13] | remaining proliferation (% of control), lower = more inhibition [14] | Potency [15]
1 | CSc1cccc(Nc2ncc3cc(-c4c(Cl)cccc4Cl)c(=O)n(C)c3n2)c1 | 5.72% | 13.9% | 9.88% | 288% | 34.2% | inactive | 0.0935 µM (active) | 2.06 µM (active) | – | – | – | – | – | – | – | –
2 | Cc1cc(NC(=O)Nc2ccc(N(C)C)cc2)c2cc(F)cc(F)c2n1 | 9.65% | 46% | 10.9% | 149% | 112% | inactive | inactive | inactive | 10.1% | inactive | 26.4 µM (active) | – | – | – | – | –
3 | COc1cc2c(cc1Cc1cccc(Cl)c1F)c(=O)c(C(=O)O)cn2[C@H](CO)C(C)C | 7.9% | 19% | – | 19.1% | 11% | – | 26.4 µM (active) | – | – | 20.9 µM (active) | 23.5 µM (active) | – | – | – | – | –
4 | CC=C(C(=CC)c1ccc(O)cc1)c1ccc(O)cc1 | 61.7% | 94.2% | 67.7% | 43.4% | 26.7% | inactive | – | – | 70.1% | – | – | – | – | – | – | –
5 | CN[C@H]1[C@@H](O[C@@H]2[C@H](O[C@@H]3[C@@H](O)[C@@H](O)[C@@H](N=C(N)N)[C@@H](O)[C@@H]3N=C(N)N)O[C@H](C)[C@@]2(O)C=O)O[C@@H](CO)[C@@H](O)[C@H]1O | 99% [at 9.64 µM] | 94.4% [at 9.64 µM] | 87.4% [at 9.64 µM] | 122% [at 15.3 µM] | 118% [at 15.3 µM] | inactive | – | – | 89.1% [at 9.64 µM] | – | inactive | inactive | inactive [at 9.29 µM] | – | – | –
6 | O=S(=O)(NCCNCC=Cc1ccc(Br)cc1)c1cccc2cnccc12 | 35.6% | 19.2% | 35.5% | 247% | 57.7% | inactive | 2.64 µM (active) | – | 33.3% | – | – | – | – | – | – | –
7 | COc1ccc(-c2ccc3ncc4c(c3c2)n(-c2ccc(N3CCNCC3)c(C(F)(F)F)c2)c(=O)n4C)cn1 | 7.25% | 6.37% | 9.13% | 0.968% | 0.939% | inactive | – | 0.0231 µM (active) | 3.39% | 0.0059 µM (active) | – | – | – | – | – | –
8 | CCC(=O)OCC(=O)[C@@]1(OC(=O)CC)[C@@H](C)C[C@@H]2[C@H]3CCC4=CC(=O)C=C[C@]4(C)[C@@]3(F)[C@@H](O)C[C@@]21C | 12% | 64.4% | 39.1% | 17.4% | 15% | inactive | inactive | inactive | 48.2% | – | – | inactive | – | – | – | –
9 | C[C@@H](O)[C@H]1C(=O)N2C(C(=O)OCOC(=O)C(C)(C)C)=C(SC3CN(C4=NCCS4)C3)[C@H](C)[C@H]12 | 66% | 99.9% | 107% | 58.2% | 39.5% | inactive | inactive | – | 104% | inactive | – | – | – | – | – | –
10 | Cc1ccc2c(c1)C(=O)[C@]1(O)CCN(c3ccccc3)C1=N2 | 70.4% | 90.7% | 89.8% | 91% | 34.3% | inactive | – | – | 76.8% | 18.7 µM (active) | 18.7 µM (active) | inactive | – | – | – | –
11 | CC(C)[C@H](O)C(=O)N[C@@H](C)C(=O)N[C@@H]1C(=O)N(C)CCc2ccccc21 | 13.3% | 14.9% | 26.2% | 95.1% | 95.1% | inactive | 16.6 µM (active) | – | 17.8% | – | inactive | inactive | – | – | – | –
12 | CCNC(=O)CCCC=CC[C@@H]1[C@H](C=CC(O)CCc2ccccc2)[C@@H](O)C[C@@H]1O (some centres undefined) | 63.1% | 127% | 60.3% | 108% | 21% | inactive | – | – | – | inactive | 23.5 µM (active) | inactive | – | – | – | –
13 | Fc1ccc(C(c2ccc(F)cc2)N2CCN(CC=Cc3ccccc3)CC2)cc1 | 6.36% | 14.4% | 44.1% | 18.7% | 30.9% | inactive | inactive | – | 5.16% | – | 16.6 µM (active) | – | – | inactive | – | –
14 | O=C(Nc1cccc(Cl)c1)Nc1ncc(CCNc2ncnc3ccsc23)s1 | 15.2% | 67.5% | 39% | 122% | 20.2% | inactive | 1.18 µM (active) | – | 5.75% | – | 0.235 µM (active) | 0.296 µM (active) | – | – | -0.601% | inactive
15 | CNC1CCC(N(Cc2cccc(-c3ccncc3)c2)C(=O)c2sc3ccccc3c2Cl)CC1 (centres undefined) | 4.86% | 7.31% | 9.91% | 3.76% | 1.63% | inactive | 26.4 µM (active) | – | 6.96% | – | 23.5 µM (active) | 20.9 µM (active) | – | – | – | –
16 | CCCCN(CCCC)CC(O)c1cc(Cl)cc2c1-c1ccc(Cl)cc1C2=Cc1ccc(Cl)cc1 (centres undefined) | 8.66% | 7.19% | 11.5% | 27% | 63% | inactive | inactive | – | 11.8% | – | inactive | – | – | – | – | –
